High-throughput results as filed in PubChem.
Only a selection was taken, and hits are over-represented in it overall.
Pf Dd2 inh: qHTS Primary assay for Inhibitors of Plasmodium falciparum Dd2 growth in vitro. Potency, µM (top dose mostly 28.9 µM), for the others: at the highest dose activity, negative = inhibition, usual class: inhibitors. AID 1347417, 2020. 4.3% of 120,000 active. P. falciparum Dd2 growth, SYBR Green, 72 h; active means well fitted inhibition curve with a large enough effect;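 further: plate controls were DMSO vehicle for no effect and reference drug for full effect; nearly all actives have a fitted effect of over 65% in size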
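Infected erythrocytes (Dd2, 0.3% parasitemia, 2.5% hematocrit final) are added to compound in RPMI-1640/Albumax II medium, grown 72 h at 37C in low oxygen, then lysed with saponin/Triton-X containing SYBR Green and read by fluorescence.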
* hit, by the source's call; i = inactive; [ ] = dose if it differs, or a comment. Potency means the concentration at half of the fitted maximal effect.

SMILES	Pf Dd2 inh
COc1ccc(CNC(=O)Cn2ncc3c4ccccc4n(Cc4cccc(Cl)c4)c3c2=O)cc1	7%
CCc1nc2c(c(-c3ccc(O)cc3)n1)CN(Cc1ccnn1C)CC2	5%
O=C1[C@H]2CN(Cc3cc(F)cc(F)c3)C[C@H]2C(=O)N1Cc1ccc2c(c1)OCO2	-1%
COCCNC(=O)N1CCN(c2cnccn2)CC(C(=O)O)C1 (stereo not given)	8%
CCOc1cc(-c2nnc(SCC(=O)Nc3ccc(F)c(F)c3)nc2-c2ccc(OC)c(OCC)c2)ccc1OC	15%
O=C(c1ccc(Cl)cc1)N1CCCCC1CCN1CCOCC1 (stereo not given)	i
CCc1ccccc1N1C(=O)N(Cc2ccc(C#N)cc2)c2ccccc2S1(=O)=O	14%
CO[C@H]1[C@H](NC(=O)CC(C)C)c2ccccc2C12CCNCC2	20%
COc1ccc(N2CCN(c3nc(C(=O)NCc4cccc(C)c4)cs3)CC2)cc1	3.2µM*
COc1ccc(CC(=O)NCCc2sc(-c3ccc(Cl)cc3)nc2C)cc1OC	i
COc1ccc(-c2cc([C@H]3CN4CC[C@H]3C[C@@H]4CN)n(C)n2)cc1OC	11µM*
Cc1ccccc1/C=C(\C#N)c1nc(-c2ccc(Cl)cc2)cs1	10%
Cc1cccc(OCc2c(C(=O)N3CCCC3c3nncn3CCN(C)C)noc2C)c1 (stereo not given)	i
CCCNC(=O)OC[C@H]1C[C@@H]2CCN1C[C@@H]2c1cc(C(CC)CC)nc(-c2ccncc2)n1	1.4µM*
O=C1NCCCCCCN(C(=O)Cc2ccncc2)[C@@H]2CCC[C@H]12	36%
CC(=O)N1CC2(CCN(Cc3cccc(C(N)=O)c3)CC2)Cc2ccccc21	-17%
Cc1ccn(CCC(=O)NCc2cccnc2Oc2ccc(F)c(F)c2)n1	-7%
CC[C@H]1CN2CC[C@H]1C[C@@H]2CNCc1ccc(OC)cc1	8.9µM*
COCCN(CCOC)CC[C@@H]1CC[C@H](O)[C@@H](C(=O)Nc2ccccc2)O1	16µM*
Cc1cc(N2CCC(C)CC2)nc2ccc(NC(=O)Cc3ccccc3Br)cc12	-19%
COc1ccccc1C(=O)Nc1ccc2oc(-c3cccc(Cl)c3Cl)nc2c1	-17%
CCOc1ccc(C(=O)NCCSc2c(C)[nH]c3ccccc23)cc1OCC	-28%
CNC1CCN(C(=O)c2cnc(C34CC5CC(CC(C5)C3)C4)[nH]c2=O)CC1	-6%
CC(C)NC(=O)N1C[C@@H]2CCCN3CCC[C@@H]([C@H]23)[C@H]1CCCC(=O)Nc1ccccc1	-11%
CCOc1ccc(C(=O)N2CCN(c3cc(-c4ccc(Cl)cc4)[nH]n3)CC2)cc1	i
SMILES	Pf Dd2 inh
Nc1ccnc(N2CC[C@H]3N(CC(=O)O)CCC[C@]3(C(=O)O)C2)n1	-8%
Cc1ccc(Cl)cc1NC(=O)CN1C(=O)c2cccc3cccc1c23	32%
Cc1ccc(-c2nc3scc(CCNS(=O)(=O)c4c(C)noc4C)n3n2)cc1	4%
Cc1ccc(-c2cccc(CN)c2)cc1Cl	11µM*
Cc1ccccc1OCCn1cc(C(=O)c2ccco2)c2ccccc21	1.3µM*
COc1ccc(OCC(=O)Nc2ccc(-c3nc4cc(Cl)ccc4o3)cc2)cc1	5%
CC(C)c1nc2ccccc2n1CC(=O)N1CCc2c(nc[nH]c2=O)C1	-6%
CCN1CCC2(CCC1=O)CN(Cc1cc(C#N)n(CC)c1)CCN2C (stereo not given)	-20%
COCCC(=O)NC[C@@H]1C=C(C)[C@H](CC(=O)N(C)Cc2ccccc2)C[C@H]1C(C)C	-61%[44.1 µM]
COc1cc2c(cc1Oc1ccccc1)NC(=O)C21CCN(Cc2ccccn2)CC1	-12%[44.1 µM]
COC(=O)c1cc(C)nc2c1c(=O)nc(SCc1cccc(C)c1)n2C1CC1	23%
O=C(Nc1ccc(Cl)cc1Cl)c1cn2c(n1)CN([S+](=O)([O-])c1cccc(C(F)(F)F)c1)CC2	92%
Cn1nc(-c2ccc3ccccc3c2)cc1[C@H]1CN2CC[C@H]1C[C@@H]2COC(=O)Nc1ccccc1	-24%
COc1ccc(C(=O)NC[C@H]2C[C@@H]3CCN2C[C@@H]3c2cc(-c3ccc(F)cc3)nn2C)cc1	i
Cc1ccccc1OCCn1cc(C(=O)C2CCCCC2)c2ccccc21	-9%
CCOc1ccccc1Nc1nnc(-c2cc3cc(OC)ccc3oc2=O)s1	-10%
COc1cc(OC)c(NC(=O)c2cc(C)nc3c2c(C)nn3-c2ccc(C)cc2)cc1Cl	31%[5.79 µM]
CC(C)c1nc2c(c(-c3ccc(O)cc3)n1)CCN(Cc1ccc(C(F)(F)F)cc1)CC2	1.8µM*
CN(C)C[C@@H]1CN(Cc2ccncc2)C[C@H]1NC(=O)NCc1ccccc1	-8%
Cc1ccc2c(c1)-c1c(c(C(=O)N3CCN(c4cc(Cl)ccc4C)CC3)nn1C)CS2	10µM*
OCCN(CCO)c1ncnc2c1cnn2-c1ccc(F)cc1	101%
COC1C(=O)N(C2CCN(C(=O)c3ccc4[nH]ccc4c3)CC2)C12CCOCC2 (stereo not given)	-5%
COCc1cn(C[C@H]2CC3CCN2C[C@@H]3C(=O)NCc2ccc3c(c2)OCO3)nn1 (stereo not given in full)	i
CCCOc1ccc(CN2C[C@@H](CO)[C@H](c3ccccn3)C2)cc1	2.8µM*
CCOC(=O)C1=C(CN2CCN(C)CC2)NC(=O)NC1c1ccc(F)cc1 (stereo not given)	49%
SMILES	Pf Dd2 inh
CCOC(=O)c1ccc(NC(=O)c2c(NCc3cc(OC)c(OC)cc3OC)sc3c2CCCC3)cc1	13µM*
Cc1ccc(-c2cn3c(n2)N(C(=O)C2CCCO2)CCC3)cc1 (stereo not given)	i
CCc1cccc(NC(=O)CN(C)S(=O)(=O)c2ccc3c(c2)CCCN3C(C)=O)c1	i
O=C(CCc1nc2ccccc2[nH]1)N1[C@H]2CC[C@@H]1c1cnc(-c3ccc(F)cc3)nc1C2	11µM*
COc1cc(CN2CCC(C)(NC(C)=O)CC2)cc(-c2ccccc2)c1	i
COC(=O)N1CCn2c(nn(-c3ccc([N+](=O)[O-])cc3)c2=O)C1	-13%[44.1 µM]
Cc1ccccc1Cn1c(CN2CCCC(C)C2)nc2c1c(=O)n(C)c(=O)n2C (stereo not given)	9%
Cc1nc(-c2ccco2)cc([C@H]2CN3CC[C@H]2C[C@@H]3CNS(=O)(=O)c2cccs2)n1	7.1µM*
Cc1cc(-c2nc3ncccc3o2)ccc1NC(=O)COc1ccccc1C	2%
O=C(NCc1ccc(F)cc1)c1ccc(CS(=O)Cc2ccc(Cl)cc2)o1 (stereo not given)	-5%
Cc1ncccc1C(=O)N1[C@H]2CC[C@@H]1c1cnc(-c3ccc(F)cc3)nc1C2	-3%
CCOC(=O)Cn1cnc2onc(-c3ccc(F)cc3)c2c1=O	14%
CCCS(=O)(=O)NC[C@H]1C[C@@H]2CCN1C[C@@H]2c1cc(-c2ccc(OC)c(OC)c2)nc(C)n1	i
CC1=C(C(=O)OCC2CCCCC2)C(c2cccc(Cl)c2Cl)CC(=O)N1 (stereo not given)	6%
CCOC(=O)C1=C(CS(=O)(=O)c2ccc(Br)cc2)NC(=O)NC1c1ccccc1 (stereo not given)	i
COc1ccc(CNC(=O)c2cc3c(s2)CCN(C(C)=O)C3)cc1	i
CCOc1ccc(CNC(=O)Cn2nc(C)n3cccc3c2=O)cc1	44%
